# A selection: hits, their analogues and other compounds. The true share with any hit is near 2.3%.
# Fam108B inh – Fam108B inhibition, counter-screen for RBBP9 inhibitors | recombinant Fam108B, FP-Rh probe fluorescence polarization | inhibition, % at 9.51 µM | 300,000 tested, 0.33% active | AID 1947;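 active = inhibition above the screen mean inhibition plus 3 SD, computed separately per campaign, cut at about 18% in these data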;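 also: inhibitors lower polarization as less probe binds the enzyme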
# PAD4 FP inh – blocks human protein arginine deiminase 4. recombinant PAD4, RCA probe fluorescence polarization. inhibition, % at 6.36 µM. 330,000 tested, 0.41% active. Q9UM07;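 active = percent inhibition above a cutoff equal to the mean of all tested compounds plus 3 SD, cut at about 15% in these data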;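 also: 0% = PAD4 with RCA probe and DMSO and 100% = probe without PAD4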
# GSTO1 inh – GSTO1 inhibition, counter-screen for RBBP9 inhibitors | inhibition, % at 5.96 µM | recombinant GSTO1, activity-based probe fluorescence polarization | P78417 | 300,000 tested, 1.1% active;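 active = inhibition above the campaign mean inhibition plus 3 SD, cut at about 35% in these data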;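 also: 0% = GSTO1-1 with DMSO and 100% = wells lacking GSTO1-1 enzyme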
# PME-1 inh – PME-1 (human) inhibition | Q9Y570 | recombinant PME-1, FP-Rh probe fluorescence polarization | inhibition, % at 5.9 µM | 320,000 tested, 0.53% active;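 active = inhibition above the campaign mean of all compounds plus 3 SD, cut at about 26% in these data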;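 also: competitive labeling of PME-1 active site by serine hydrolase directed probe; 0% = PME-1 with DMSO and 100% = wells lacking PME-1 enzyme; inhibitors block probe labeling so polarization falls and inhibition rises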
# pPAFAH FP inh – inhibitors of human plasma PAF acetylhydrolase (pPAFAH). 330,000 tested, 1.5% active. recombinant pPAFAH, FP-rhodamine probe fluorescence polarization. inhibition, % at 3.39 µM. Q13093;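 active = inhibition above the mean inhibition across the screen plus 3 SD, cut at about 25% in these data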;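 also: inhibitors block binding of the rhodamine activity-based probe so polarization drops; 0% = enzyme with DMSO and 100% = wells lacking pPAFAH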
# Target sequence (Q13093 whole entry, looked up): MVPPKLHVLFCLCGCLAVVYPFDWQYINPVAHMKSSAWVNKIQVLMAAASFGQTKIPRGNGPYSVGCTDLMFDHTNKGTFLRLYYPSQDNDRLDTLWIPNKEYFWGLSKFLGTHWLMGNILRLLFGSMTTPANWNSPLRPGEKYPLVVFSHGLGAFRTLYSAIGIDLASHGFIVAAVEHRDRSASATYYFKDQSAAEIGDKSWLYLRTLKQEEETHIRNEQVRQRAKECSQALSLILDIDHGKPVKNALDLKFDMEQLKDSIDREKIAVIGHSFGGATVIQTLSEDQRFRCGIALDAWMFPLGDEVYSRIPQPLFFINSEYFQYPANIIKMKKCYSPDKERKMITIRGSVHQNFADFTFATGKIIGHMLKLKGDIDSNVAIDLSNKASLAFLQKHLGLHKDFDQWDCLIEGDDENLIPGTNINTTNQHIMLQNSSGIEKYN
# Active calls of the source: *; . = not tested or not shown.
SMILES,Fam108B inh,PAD4 FP inh,GSTO1 inh,PME-1 inh,pPAFAH FP inh
COc1ccccc1Nc1ccc(N)cc1,6,-1,35*,0,23
CC(C)n1cnc2c(NCc3ccccc3)cc(Cc3ccc(F)cc3)cc21,.,-2,.,6,28*
Cc1ccc(S(=O)(=O)NC(C)(C)C)cc1C(=O)OC(C)C(=O)NC1CC1 (centres undefined),-1,0,5,-2,0
Cc1cccc(-c2nnc(NC(=O)c3ccco3)s2)c1,-2,-5,-16,7,5
C/C(=N\O)C(C)(C)Nc1ccccc1F,-4,1,5,2,0
CCOc1ccc(CCNC(=O)c2ccc3c(=O)[nH]c4c(C(=O)NC(C)C)sc(=S)n4c3c2)cc1,11,-3,-3,10,29*
Cc1ccc(Sc2ccc(NC(=O)CCN3C(=O)NC4(CCCC4)C3=O)cc2)c(C)c1,.,-2,.,2,32*
O=C(O)CCCCCCCCCCCc1ccccc1,3,0,6,0,25*
Cc1nn(-c2ccccc2)c(Cl)c1CN(C(=O)CCl)c1cccc2ccccc12,-5,8,89*,-3,-1
CCc1ccc(C(=O)NC(=S)Nc2ccc(N3CCOCC3)cc2)cc1,5,-3,-2,2,6
Clc1cccc(Cl)c1CNc1ccc(N2CCCC2)cc1,4,0,23,4,27*
CC(=O)Nc1ccccc1O,-1,-4,5,0,1
Cc1ccc(C(=O)CSC2=C(C#N)C(c3ccco3)CC(=O)N2)c(C)c1 (centres undefined),2,-2,13,0,28*
CN(C)c1cccc(/C=C(\C#N)c2ccccc2)c1,1,-7,-3,0,34*
CCC(=O)C(C#N)(c1ccc(OC)c(OC)c1)C(C)C (centres undefined),.,-1,.,-6,1
COc1cc(/C=C/C(=O)OCC(=O)Nc2cccc(F)c2)ccc1O,.,2,.,.,28*
COc1cccc(C(O)c2cnc(C(C)C)n2C)c1OC (centres undefined),4,-2,4,0,-5
Cc1ccc(S(=O)(=O)Nc2cc(C)c(O)cc2C)cc1,6,2,10,4,-2
COc1ccc(-c2ccc3c(N)c(C(=O)c4cccc(OC)c4)sc3n2)cc1,2,-9,3,-3,34*
O=C1CN2CCC1C/C2=C\c1ccnc2c(Cl)cccc12 (centres undefined),-2,0,7,-3,3
NC(=O)C1CCN(c2nc(-c3cccc(Cl)c3)cs2)CC1,.,1,.,.,33*
C1=CC2c3ccccc3NC(c3ccncc3)C2C1 (centres undefined),13,-9,47*,11,17
Cc1ccnc(NS(=O)(=O)c2ccc(NC(=O)c3cc(=O)c4ccccc4o3)cc2)n1,-1,-1,5,-8,5
Cc1cc(O)c2c(c1)C(=O)c1cc(O)cc(O)c1C2=O,16,-10,34,15,30*
O=C(c1ccc2oc(CCCc3ccccc3)nc2c1)N1CCCC(CCCO)C1 (centres undefined),1,-2,-1,42*,8
SMILES,Fam108B inh,PAD4 FP inh,GSTO1 inh,PME-1 inh,pPAFAH FP inh
CC(C)(C)NC(=O)CCN(/N=C/c1ccccc1O)C1=NS(=O)(=O)c2ccccc21,-2,-4,0,0,6
COC(=O)c1c(C)[nH]c(C(=O)COC(=O)CCNS(=O)(=O)c2cccc(C(F)(F)F)c2)c1C,.,1,.,0,33*
O=S(=O)(Nc1ccccc1)c1ccc(S(=O)(=O)N2CCCC2)cc1,.,-4,.,1,27*
O=C(O)c1cccc(-c2ccc(/C=N/NC(=O)c3cccnc3)o2)c1,2,1,-1,-3,5
O=C(CCl)NC(=O)NC12CC3CC(CC(C3)C1)C2,-1,1,89*,8,5
COc1ccccc1N1CCN(C(=O)C2CCN(S(=O)(=O)c3ccccc3F)CC2)CC1,.,0,.,16,-2
COc1ccc(C(=O)NCC(=O)OCC(=O)Nc2cccc(S(=O)(=O)N3CCCC3)c2)cc1,-1,-6,6,5,4
O=c1ccc2ccc(Oc3ccc([N+](=O)[O-])cc3Cl)cc2o1,3,3,-7,7,30*
N#C/C(=N\Nc1cccc(Cl)c1)C(=O)c1ccccc1,2,-2,-13,7,26*
Cc1ccc2nc(N3CCN(C(=O)CCC(=O)O)CC3)nc(-c3ccccc3)c2c1,4,-3,34,4,5
Cc1sc(N(C(=O)CCc2ccccc2)c2ccc(C(=O)O)cc2)nc1-c1ccccc1,1,-2,-24,-5,25*
C=CCn1c(SCC(=O)c2cccs2)nc2sc(C)cc2c1=O,-2,3,-1,3,25*
CCOc1ccc2nc(COC(=O)c3ccncc3)c(C(=O)c3ccccc3)[n+]([O-])c2c1,-1,3,9,-4,1
CC(=O)OC1=C(O)C(=O)c2ccccc2C1=O,-1,-3,59*,-3,4
CC(C)(C)OC(=O)N1CCC(c2cc(=O)n3[nH]c(-c4ccc(Cl)cc4)cc3n2)CC1,-1,0,-4,-8,6
CC(=O)Oc1ccc(C(=O)Nc2cccc(C(=O)c3ccc(C)c(C)c3)c2)cc1,-20,0,-47,-39,-13
CC(C)=NNc1nc2c(c(=O)[nH]c(=O)n2C)n1CCc1ccccc1,-1,1,33,-2,7
O=[N+]([O-])c1cccc(-c2nc(-c3ccccc3)c(-c3cccs3)[nH]2)c1,-2,-5,-4,2,0
c1ccc(-c2nc(-c3ccco3)n3ccccc23)cc1,-1,-18,5,-3,25*
Cc1ccc(C(=O)NCc2cccnc2)cc1S(=O)(=O)Nc1ccccc1,8,-2,2,5,27*
Cc1cc(Nc2ccc(O)cc2)ccc1N,.,35*,.,36*,24
COc1ccc(CNc2oc(-c3cccc4ccccc34)nc2C#N)cc1,2,-5,-8,-5,-1
CCOC(=O)N/N=C/c1cc(OC)c(O)c(OC)c1,4,3,2,0,-2

# High-throughput results as filed in PubChem.
